The list is not random: actives were taken first. Their share in the collection is about 2%.
S1P4 agonist: S1P4 receptor agonists, primary screen, cell-based; Sphingosine 1-phosphate receptor 4 (Homo sapiens), O95977; S1P4-expressing cell line, agonist reporter assay; activation, % at 4.98 µM; 0.35% of 220,000 active; AID 1509, 2009; in the data active = activation above about 11%;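 also: 0% = DMSO vehicle and 100% = reference agonist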
S1P3 antagonist: S1P3 receptor antagonists, primary screen, cell-based; Sphingosine 1-phosphate receptor 3 (Homo sapiens), Q99500; CHO S1P3 NFAT-BLA reporter, FRET fluorescence, antagonist mode; 0.27% of 170,000 active; inhibition, % at 4.98 µM;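 active = inhibition above the plate cutoff, the mean inhibition of test wells on that plate plus 3 SD, cut at about 28% in these data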;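 also: cells challenged with S1P at its EC80 of 0.8 µM; blue over green emission ratio from cleaved BLA substrate after 4 h stimulation; 0% = S1P-stimulated wells and 100% = unstimulated DMSO-only wells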
PGE2 EP2 inh: human EP2 receptor antagonists, primary screen, TR-FRET cAMP, C6 glioma cells; Prostaglandin E2 receptor EP2 subtype (Homo sapiens), P43116; C6 glioma cells expressing human EP2; cells stimulated with saturating PGE2; inhibition, % at 25 µM; 0.52% of 260,000 active;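 active = percent inhibition above 40 after rounding to a whole number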;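 also: rat C6 glioma host cells with rolipram phosphodiesterase inhibitor present; the protocol text gives 20 µM as final concentration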
Target sequence (P43116 whole entry, looked up): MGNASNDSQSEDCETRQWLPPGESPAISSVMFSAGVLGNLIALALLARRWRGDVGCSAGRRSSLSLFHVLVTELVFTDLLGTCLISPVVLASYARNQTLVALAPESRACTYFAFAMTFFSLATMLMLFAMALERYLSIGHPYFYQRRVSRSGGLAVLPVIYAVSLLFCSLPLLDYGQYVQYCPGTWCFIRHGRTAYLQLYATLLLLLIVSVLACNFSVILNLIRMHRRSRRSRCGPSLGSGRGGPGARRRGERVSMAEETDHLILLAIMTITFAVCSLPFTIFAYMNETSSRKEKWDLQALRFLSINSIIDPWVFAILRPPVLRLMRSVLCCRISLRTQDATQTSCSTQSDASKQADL
S1P4 antagonist: S1P4 receptor antagonists, primary screen, cell-based. S1P4-expressing cells, antagonist mode, reporter read-out. inhibition, % at 4.98 µM. 0.26% of 220,000 active. AID 1510, 2009; in the data active = inhibition above about 29%;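 also: 0% = wells stimulated with agonist and 100% = vehicle wells without agonist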
EP2 modulator: EP2 receptor modulators, cAMP readout, primary screen, cell-based, HTRF cAMP, PGE2 stimulation. Prostaglandin E2 receptor EP2 subtype (Homo sapiens), P43116. AID 940, 2007. 0.83% of 260,000 active. induction, % at 25 µM. EP2-expressing cells, cAMP HTRF FRET, PGE2 co-stimulation;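 active = compounds whose cAMP rise, as percent of the full-agonist control response, exceeds 60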;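 also: rat C6 glioma line stably carrying human EP2 under a CMV promoter; the protocol text gives 20 µM as final concentration; 100% = response of wells given 1 µM PGE2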
EP2 confirm: cAMP induction in EP2, EP4, beta2-AR and parental cells, confirmation, counter-screen for EP2 modulator project, cell-based, five parallel assays, C6 glioma, HEK293 | calls only at 20 µM (by protocol) | 47% of 1,300 active | cAMP HTRF induction; plus low (about EC15) PGE2 agonist | shares compounds with EP2 modulator;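 active = cAMP induction above 50% in the main assay while under 30% in all four parallel counter assays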;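 also: rat C6 glioma cells stably expressing human EP2 receptor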
* marks the source's active call; other numbers are inactive results; i = inactive; . = not tested or not shown; + = active, no number; ! = a repeat was not active.

SMILES	S1P4 agonist	S1P3 antagonist	PGE2 EP2 inh	S1P4 antagonist	EP2 modulator	EP2 confirm
CCCCCCn1c(SCC(C)C)nc2c1c(=O)[nH]c(=O)n2C	-1	-27	9	-24	67*	i
CCCc1cc(=O)n2[nH]c(NCc3cccs3)nc2n1	-1	.	-1	6	71*	i
CCCCn1c(=NC(C)=O)c(C#N)cc2c(=O)n3cccc(C)c3nc21	.	-1	.	.	.	.
O=C(CSc1nnc(-c2cc3ccccc3cc2O)n1Cc1ccco1)c1ccc(F)cc1	0	-4	3	-13	50	i
Cc1ccc(NC(=O)c2cc(N3C(=O)CCC3=O)ccc2N2CCOCC2)cc1	-2	-12	8	8	-20	.
N#CC1(Cc2ccccc2Cl)c2ccccc2C=CN1C(=O)c1ccccc1 (centres undefined)	1	.	.	20	70*	i
C=CCn1c(N2CCC(C(=O)NCC3CC3)CC2)nc2ccccc21	.	.	.	.	-34	.
CCOC(=O)Nc1cccc(C(=O)O)c1	3	.	9	-1	13	.
COc1ccc(C(=O)N2N=C(c3ccccc3)CC2(O)C(F)(F)F)cc1 (centres undefined)	0	-7	11	-6	83*	+
c1ccc(C2=Nc3ccccc3NC(c3ccccc3)C2)cc1 (centres undefined)	1	.	1	19	65*	+
COc1ccc(OC)c(NC(=O)c2sc3nc4ccccc4cc3c2N)c1	.	.	8	.	-17	.
COc1cccc(C2CC(c3ccccc3Cl)Nc3ncnn32)c1 (centres undefined)	0	-20	.	6	.	.
Cn1c(SCc2nc3ccccc3[nH]2)nnc1-c1ccccc1	.	.	7	.	-16	.
COc1ccccc1NC(=S)N(Cc1ccccc1)Cc1ccccn1	0	-10	7	-5	34	.
CC12CCC(C(=O)N(CSC(=S)N/N=C\c3ccccc3Cl)C1=O)C2(C)C (centres undefined)	-1	.	23	0	70*	i
COc1ccc(C2=Nn3c(nnc3-c3ccccc3OC)SC2)cc1OC	-3	54*	8	6	74*	i
Cc1ccccc1NC(=O)C(c1ccccc1)C1CCCC1 (centres undefined)	0	4	3	14	-2	.
Nc1ccc(N2Cc3ccccc3-c3ccccc3C2)cc1	.	.	13	.	41	.
CC1=Nc2ccccc2/C1=C/c1sc(=S)n(-c2cccc(C(=O)O)c2)c1O	0	2	7	-16	71*	+
Cc1cc([N+](=O)[O-])c(C)c(Br)c1C	.	.	15	.	52	i
CCN(Cc1ccccc1)C(c1cc2cc(C)cc(C)c2[nH]c1=O)c1nnnn1CCOC (centres undefined)	-1	-18	18	-17	73*!	i
N#CCC(=O)Nc1ncc(Cc2ccc(Cl)cc2Cl)s1	.	.	6	.	-8	.
Cc1cccc(OCc2nnc(SCC(=O)Nc3ccc4c(c3)OCO4)n2Cc2ccco2)c1C	.	.	10	.	38	.
FC(F)(F)c1cccc(/C=N/NC(=S)NC2CCCCC2)c1	-2	-2	4	-1	80*	+
COc1ccccc1Sc1nc(-c2ccccn2)ncc1OC	2	9	7	-11	-24	.
O=C(COC(=O)c1ccccn1)Nc1ccccc1F	.	.	14	.	-15	.
Cc1oc(-c2ccccc2)cc1C(=O)Nc1cccc(/C=C\C(=O)O)c1	-1	-6	10	-5	82*	+
COc1ccc(-c2ccc(CN(CCN(C)C)Cc3ccncc3)cc2)cc1	.	.	7	.	-48	.
Cc1cc(C(=O)CSc2nc3ccccc3c(=O)n2C)c(C)n1Cc1ccc2c(c1)OCO2	-1	10	8	-9	74*	i
Cc1c(OCc2ccccc2)c(=O)ccn1Cc1ccc(Cl)cc1	-3	.	-2	-7	67*	i

Compound activity as filed in PubChem.
